Results filed as inconclusive are left out. Activity calls are given as the source filed them. Calls follow the shape of the dose curve; as a rule, active = well fitted curve in the direction sought with a large enough effect; inconclusive = small, poorly fitted or top-dose-only effect, or another doubt; inactive = no such curve, though single readings can be large; an effect the other way counts as inactive or inconclusive.
Key:
[1] = target: Cellular tumor antigen p53 (Homo sapiens) (UniProt P04637); assay: Primary qHTS for small molecule compounds that upregulate eGFP-tagged delta133p53alpha (in N-terminal) cells. (AID 2060322); details: NCI-H358 eGFP-delta133p53alpha fluorescence, 24 h; activation: hits give high values;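 also: cells pre-induced with doxycycline then dosed without doxycycline; series mostly up to about 56 µM; 0% = DMSO vehicle and 100% = reference activator; nearly all actives have a fitted effect of over 75% in size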
Sequence of Cellular tumor antigen p53 (Homo sapiens) (P04637 whole entry, looked up): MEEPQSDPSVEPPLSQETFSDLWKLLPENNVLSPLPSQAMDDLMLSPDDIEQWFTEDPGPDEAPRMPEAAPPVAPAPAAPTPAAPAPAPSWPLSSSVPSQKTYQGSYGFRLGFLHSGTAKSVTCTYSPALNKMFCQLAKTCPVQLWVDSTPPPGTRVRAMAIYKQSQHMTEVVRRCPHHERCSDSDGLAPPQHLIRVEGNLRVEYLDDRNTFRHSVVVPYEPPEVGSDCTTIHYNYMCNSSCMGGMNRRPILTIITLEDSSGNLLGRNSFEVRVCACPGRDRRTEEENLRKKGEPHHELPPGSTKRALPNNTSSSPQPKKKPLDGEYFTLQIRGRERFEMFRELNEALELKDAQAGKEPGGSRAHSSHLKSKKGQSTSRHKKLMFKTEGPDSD
Procedure, shortened: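 NCI-H358 cells pre-induced 24 h with 10 ng/ml doxycycline for eGFP-delta133p53alpha, plated dox-free and exposed 24 h at 37C to titrated compounds. Fixed, Hoechst-stained; gated GFP peak intensity by laser scanning cytometry, normalized to DMSO (0%) and 57.5 uM 5-azacytidine (100%).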

[2] = target: Aldehyde dehydrogenase, mitochondrial (Homo sapiens) (UniProt P05091); assay: qHTS for Inhibitors of the Aldehyde Dehydrogenase Family (ALDH2) Primary screen (AID 2061308);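 also: plate controls were vehicle for no effect and reference inhibitor for full effect; nearly all actives have a fitted effect of over 55% in size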
[3] = target: Retinaldehyde dehydrogenase 3 (Homo sapiens) (UniProt P47895); assay: qHTS for Inhibitors of the Aldehyde Dehydrogenase Family (ALDH1A3) Primary screen (AID 2061315);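 also: plate controls were DMSO vehicle for no effect and reference inhibitor for full effect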

C[C@@H]1O[C@@H](O[C@H]2[C@H](OC(=O)[C@]34CCC(C)(C)C[C@H]3C3=CCC5[C@@]6(C)CC[C@H](O[C@@H]7O[C@H](CO[C@@H]8OC[C@H](O)[C@H](O)[C@H]8O[C@@H]8OC[C@@H](O)[C@H](O)[C@H]8O)[C@@H](O)[C@H](O)[C@H]7O)C(C)(C)C6CC[C@@]5(C)[C@]3(C)C[C@H]4O)O[C@H](CO)[C@@H](O)[C@@H]2O)[C@H](O[C@@H]2O[C@H](CO)[C@@H](O)[C@H](O)[C@H]2O)[C@H](O)[C@H]1O[C@@H]1OC[C@@H](O)[C@H](O[C@@H]2OC[C@@H](O)[C@H](O)[C@H]2O)[C@H]1O (stereo not given in full)
inactive: activation [1] -9.92% | activity change, negative = inhibition [2] 6.45% [at 11.2 µM] | activity change, negative = inhibition [3] 8.82% [at 11.2 µM]

CCNC(=O)C1OC(n2cnc3c(N)nc(NCCc4ccc(CCC(=O)O)cc4)nc32)C(O)C1O (stereo not given)
inactive: activation [1] -5.73% | Potency [2] | Potency [3]

CC1CCC2C(C)(C)[C@@H](O)CC[C@]2(C)C12Cc1c(O)cc3c(c1O2)CN(C(CCC(=O)O)C(=O)O)C3=O (stereo not given in full)
inactive: activation [1] 23.2% | Potency [2] | Potency [3]

Cc1cc(O)cc(O[C@@H]2O[C@H](CO)[C@@H](O)[C@H](O)[C@H]2O)c1
inactive: activation [1] -6.11% | Potency [2] | Potency [3]

CC1OC2OC(=O)C3(C)CC4=C(CO)C5=C(CC(=O)C4(C)C(C1=O)C23)C(C)(C)OC(=O)C5 (stereo not given)
inactive: activation [1] -7.63% | Potency [2] | Potency [3]

C=CCc1ccc(OC(C)Cc2ccc(OC)c(OC)c2)c(OC)c1 (stereo not given)
inactive: activation [1] -15.2% | Potency [2] | Potency [3]

C=C1Cc2c(Cl)cc3[nH]c4c5c3c2[C@@]2(O)[C@@H]1C[C@@H]2C(C)(C)O[C@H]5C1CC[C@@]2(O)[C@@]35O[C@@H]3[C@H]3OC(C)(C)[C@H]3O[C@H]5CC[C@]2(C)[C@@]41C (stereo not given in full)
inactive: activation [1] -14.5% | Potency [2] | Potency [3]

CC1CC(C(O)C(C)(C)O)OC2CC3(C)C4(C)CCC5C(C)(C)C(=O)CCC5(C)C4CCC3(O)C12O (stereo not given)
inactive: activation [1] -11.5% | Potency [2] | Potency [3]

O=C(c1ccc2nccnc2c1)N1CCCCC1
inactive: activation [1] -11% | Potency [2] | Potency [3]

COc1ccccc1[C@@H]1C2=C(CC(C)(C)CC2=O)Nc2n[nH]c(C(F)(F)F)c21
inactive: activation [1] 9.67% | Potency [2] | Potency [3]

COc1ccc2c(c1)C(C(=O)N(Cc1ccc(N(C)C)cc1)c1ccc(C(C)C)cc1)CCC2 (stereo not given)
inactive: activation [1] 1% | Potency [2] | Potency [3]

CC(C)n1cnc2c(-c3cnc(N)nc3)nc(N3CCOCC3)nc21
inactive: activation [1] 15.7% | Potency [2] | Potency [3]

CCOc1cn(-c2ccc(F)cc2C)nc1C(=O)Nc1ccc(Oc2ccnc3cc(OC)c(OC)cc23)c(F)c1
inactive: activation [1] 12.5% | Potency [2] | Potency [3]

O=C(Cn1c2ccccc2c2nc3n(c(=O)c21)CCS3)N1CCCC1
inactive: activation [1] 5.67% | Potency [2] | Potency [3]

COC(=O)C1=CO[C@@H](O[C@@H]2O[C@H](CO)[C@@H](O)[C@H](O)[C@H]2O)[C@@H]2[C@@H](CO)[C@@H](O)C(O)[C@H]12 (stereo not given in full)
inactive: activation [1] -1.79% | Potency [2] | Potency [3]

COc1cc2c(cc1O)CC(O)(CO)C(CO)C2c1ccc(OC2OC(CO)C(O)C(O)C2O)c(OC)c1 (stereo not given)
inactive: activation [1] -31.3% | Potency [2] | Potency [3]

O=S(=O)(NCc1ccccn1)c1ccc(Br)c2ccccc12
inactive: activation [1] 0.333% | Potency [2] | Potency [3]

C=C1C(OC(C)=O)C(=O)C2C(C)(C)C(OC(C)=O)CCC2(C)C1CC(OC(C)=O)/C(C)=C/COC(C)=O (stereo not given)
inactive: activation [1] 17.6% | Potency [2] | Potency [3]

OC[C@@]1(O)CO[C@H](OC[C@H]2O[C@@H](OC(CCCCc3ccc(O)cc3)CCc3ccc(O)cc3)[C@H](O[C@H]3OC[C@](O)(CO)[C@H]3O)[C@@H](O)[C@@H]2O)[C@@H]1O (stereo not given in full)
inactive: activation [1] -2.29% | Potency [2] | Potency [3]

CCOCc1cc(OC)c(-c2ccc(C[C@H](NC(=O)c3c(F)cccc3F)C(=O)O)cc2)c(OC)c1
inactive: activation [1] -5.67% | Potency [2] | Potency [3]

CC(C)C(N)C(=O)OCCOCn1cnc2c(=O)[nH]c(N)nc21 (stereo not given)
inactive: activation [1] 8.93% | Potency [2] | Potency [3]

C[C@@H]1O[C@@H](O[C@H]2[C@H](OC(=O)[C@]34CCC(C)(C)C[C@H]3C3=CCC5[C@@]6(C)C[C@H](O)[C@H](O[C@@H]7O[C@H](CO[C@@H]8OC[C@H](O)[C@H](O)[C@H]8O)[C@@H](O)[C@H](O)[C@H]7O)C(C)(C)C6CC[C@@]5(C)[C@]3(C)C[C@H]4O)OC[C@@H](O)[C@@H]2O)[C@H](O)[C@H](O[C@@H]2OC[C@](O)(CO)[C@H]2O)[C@H]1O[C@@H]1OC[C@H](O)[C@H](O[C@@H]2OC[C@@H](O)[C@H](O)[C@H]2O)[C@H]1O (stereo not given in full)
inactive: activation [1] 8.93% | activity change, negative = inhibition [2] -4.16% [at 11.2 µM] | activity change, negative = inhibition [3] 0.994% [at 11.2 µM]

COC(=O)C1=COC(OC2OC(CO)C(O)C(O)C2O)C2C1CC(OC(=O)C(O)CC(=O)O)C2C (stereo not given)
inactive: activation [1] 10.7% | Potency [2] | Potency [3]

COc1ccccc1C(=O)Nc1cccc(NC(=O)c2cccc(C)c2)c1
inactive: activation [1] -11.7% | Potency [2] | Potency [3]

CC(C)NCCCn1c(Sc2cc3c(cc2I)OCO3)nc2c(N)ncnc21
inactive: activation [1] 10% | Potency [2] | Potency [3]

CC(=O)OC/C=C(\C)C(CC1C(C)=C(OC(C)=O)C(=O)C2C(C)(C)C(O)CCC12C)OC(C)=O (stereo not given)
inactive: activation [1] -2.68% | Potency [2] | Potency [3]

CC1CCCC(O)CC(=O)c2c(O)cc(O)cc2CC(=O)O1 (stereo not given)
inactive: activation [1] 4.58% | Potency [2] | Potency [3]

C=C1CCC2C(C)(C(=O)O)CCCC2(C)C1CCC(C)CC(=O)O (stereo not given)
inactive: activation [1] -3.57% | Potency [2] | Potency [3]

CC(O)C1NC(=O)C2CCCN2C1=O (stereo not given)
inactive: activation [1] -25.2% | Potency [2] | Potency [3]

CC(=O)O[C@@H]1[C@H](O[C@@H]2OC[C@](O)(CO)[C@H]2O)[C@@H](O[C@@H]2O[C@@H](C)[C@H](O)[C@@H](O)[C@H]2O)[C@H](OC(=O)[C@]23CCC(C)(C)C[C@H]2C2=CCC4[C@@]5(C)C[C@H](O)[C@H](O[C@@H]6O[C@H](C(=O)O)[C@@H](O)[C@H](O)[C@H]6O)[C@@](C)(C(=O)O)C5CC[C@@]4(C)[C@]2(C)CC3)O[C@@H]1C (stereo not given in full)
inactive: activation [1] 18.3% | Potency [2] | Potency [3]

CO[C@H]1C[C@@H]2CC[C@@H](C)[C@@](O)(O2)C(=O)C(=O)N2CCCC[C@H]2C(=O)O[C@H]([C@H](C)C[C@@H]2CC[C@H](n3cnnn3)[C@H](OC)C2)CC(=O)[C@H](C)/C=C(\C)[C@@H](O)[C@@H](OC)C(=O)[C@H](C)C[C@H](C)/C=C/C=C/C=C/1C
inactive: activation [1] 1% | Potency [2] | Potency [3]

C/C=C(\C)C(=O)O[C@H]1[C@@H](O[C@]2(COC(=O)CC(C)C)O[C@H](COC(=O)C(C)C)[C@@H](OC(C)=O)[C@@H]2O)O[C@H](COC(C)=O)[C@@H](O)[C@@H]1O
inactive: activation [1] 10.7% | Potency [2] | Potency [3]

CC1(C)CCC[C@@]2(C)[C@H]1[C@H](O)C=C(CO)[C@]2(O)CO
inactive: activation [1] -1.53% | Potency [2] | Potency [3]

C=C[C@]1(C)C=C2CCC3C(C)(CCC[C@@]3(C)C(=O)O)C2CC1 (stereo not given in full)
inactive: activation [1] 3.57% | Potency [2] | Potency [3]

CC(=O)O[C@H]1[C@@]2(O)C[C@H](C)[C@H](OC(=O)c3ccccc3)[C@@H]2[C@@H](OC(=O)CO)[C@]2(OC(C)=O)C[C@H]3C(=O)C(C)(C)C[C@@H]3[C@@]1(C)[C@H]2OC(C)=O
inactive: activation [1] -6.25% | Potency [2] | Potency [3]

CC/C=C\CC1C(CC(=O)O)CCC1OC1OC(CO)C(O)C(O)C1O (stereo not given)
inactive: activation [1] 0% | Potency [2] | Potency [3]

O=C(O)CCc1cccc(O)c1O[C@@H]1O[C@H](CO)[C@@H](O)[C@H](O)[C@H]1O
inactive: activation [1] 0% | Potency [2] | Potency [3]

C=C(C)[C@@H](C)[C@H]1O[C@]23C[C@]4(CO2)C(CCC2[C@@]5(C)CC[C@H](O[C@@H]6OC[C@H](O)[C@H](O[C@@H]7O[C@H](CO)[C@@H](O)[C@H](O)[C@H]7O)[C@H]6O[C@@H]6O[C@@H](CO)[C@H](O)[C@H]6O)C(C)(C)C5CC[C@]24C)C3[C@@](C)(O)[C@@H]1OC(C)=O (stereo not given in full)
inactive: activation [1] -7.63% | Potency [2] | Potency [3]

COC(=O)/C=C/C=C/C(=O)OC1C=C2COC(=O)C2(O)C2(C)CCCC(C)(C)C12 (stereo not given)
inactive: activation [1] -4.58% | Potency [2] | Potency [3]

CC(CO)C1CCC2(C)CC3C(CO)CC(O)C3C(C)(O)C/C=C/12 (stereo not given)
inactive: activation [1] -8.04% | Potency [2] | Potency [3]

COc1c2c(c(C)c3c1C(=O)OC3)OC1(C)CC(O)C34OC(OC)(CCC3(C)C1C2)OC4(C)CO (stereo not given)
inactive: activation [1] 13% | Potency [2] | Potency [3]

COC(=O)CC(O)CC(O)/C=C/c1c(C)ccc2c1C(OC(C)=O)CC(C)C2 (stereo not given)
inactive: activation [1] -0.763% | Potency [2] | Potency [3]

CC1=CCC[C@@H]2[C@@](C)(CCc3ccoc3)[C@H](C(=O)O)CC[C@@]12C
inactive: activation [1] 14.3% | Potency [2] | Potency [3]

CC1=C2C[C@H]3O[C@@]3(C)CCC3O[C@@]3(C)C[C@@]2(O)OC1=O (stereo not given in full)
inactive: activation [1] -2.29% | Potency [2] | Potency [3]

CC(C)C[C@@H](N)C(=O)N[C@H]1C(=O)N[C@@H](CC(N)=O)C(=O)N[C@H]2C(=O)N[C@H]3C(=O)N[C@H](C(=O)N[C@H](C(=O)O)c4cc(O)cc(O)c4-c4cc3ccc4O)[C@H](O)c3ccc(c(Cl)c3)Oc3cc2cc(c3O[C@@H]2O[C@H](CO)[C@@H](O)[C@H](O)[C@H]2O[C@H]2C[C@](C)(N)[C@H](O)[C@H](C)O2)Oc2ccc(cc2Cl)[C@H]1O
inactive: activation [1] 6.33% | Potency [2] | Potency [3]

Reference: PubChem BioAssay (NCATS)
